# What was measured:
# [1] = target: Sphingosine kinase 1 (Homo sapiens) (UniProt Q9NYA1); details: at 1 µM;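 also: mean SPHK1 inhibition value reported from the GSK PKIS kinase panel screen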
# [2] = target: T1, Sphingosine kinase 2 (Homo sapiens) (UniProt Q9NRA0); details: at 0.1 µM
# T1 sequence (whole entry): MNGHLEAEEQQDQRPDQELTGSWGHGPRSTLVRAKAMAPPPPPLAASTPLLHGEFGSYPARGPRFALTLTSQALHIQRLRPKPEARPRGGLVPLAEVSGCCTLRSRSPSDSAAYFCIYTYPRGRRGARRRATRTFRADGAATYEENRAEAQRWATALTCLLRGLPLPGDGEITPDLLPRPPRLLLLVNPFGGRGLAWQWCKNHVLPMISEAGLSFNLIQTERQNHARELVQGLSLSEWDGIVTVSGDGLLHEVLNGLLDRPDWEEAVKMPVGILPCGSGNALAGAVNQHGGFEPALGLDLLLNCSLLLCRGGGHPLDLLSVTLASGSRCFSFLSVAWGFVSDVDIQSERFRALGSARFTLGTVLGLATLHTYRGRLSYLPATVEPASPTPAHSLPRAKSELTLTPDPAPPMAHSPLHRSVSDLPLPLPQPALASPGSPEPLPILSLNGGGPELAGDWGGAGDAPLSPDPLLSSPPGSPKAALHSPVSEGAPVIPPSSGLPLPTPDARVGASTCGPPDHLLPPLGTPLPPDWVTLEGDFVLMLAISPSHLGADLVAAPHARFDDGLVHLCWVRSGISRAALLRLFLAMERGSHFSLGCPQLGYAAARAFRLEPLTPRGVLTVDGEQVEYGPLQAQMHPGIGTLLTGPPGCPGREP
# [3] = target: T1, Sphingosine kinase 2 (Homo sapiens); details: at 1 µM
# [4] = target: Casein kinase II subunit alpha (Homo sapiens) (UniProt P68400); details: at 0.1 µM
# [5] = target: Casein kinase II subunit alpha (Homo sapiens) (UniProt P68400); details: at 1 µM
# [6] = target: T2, Inhibitor of nuclear factor kappa-B kinase subunit alpha (Homo sapiens) (UniProt O15111); details: at 0.1 µM
# T2 sequence (whole entry): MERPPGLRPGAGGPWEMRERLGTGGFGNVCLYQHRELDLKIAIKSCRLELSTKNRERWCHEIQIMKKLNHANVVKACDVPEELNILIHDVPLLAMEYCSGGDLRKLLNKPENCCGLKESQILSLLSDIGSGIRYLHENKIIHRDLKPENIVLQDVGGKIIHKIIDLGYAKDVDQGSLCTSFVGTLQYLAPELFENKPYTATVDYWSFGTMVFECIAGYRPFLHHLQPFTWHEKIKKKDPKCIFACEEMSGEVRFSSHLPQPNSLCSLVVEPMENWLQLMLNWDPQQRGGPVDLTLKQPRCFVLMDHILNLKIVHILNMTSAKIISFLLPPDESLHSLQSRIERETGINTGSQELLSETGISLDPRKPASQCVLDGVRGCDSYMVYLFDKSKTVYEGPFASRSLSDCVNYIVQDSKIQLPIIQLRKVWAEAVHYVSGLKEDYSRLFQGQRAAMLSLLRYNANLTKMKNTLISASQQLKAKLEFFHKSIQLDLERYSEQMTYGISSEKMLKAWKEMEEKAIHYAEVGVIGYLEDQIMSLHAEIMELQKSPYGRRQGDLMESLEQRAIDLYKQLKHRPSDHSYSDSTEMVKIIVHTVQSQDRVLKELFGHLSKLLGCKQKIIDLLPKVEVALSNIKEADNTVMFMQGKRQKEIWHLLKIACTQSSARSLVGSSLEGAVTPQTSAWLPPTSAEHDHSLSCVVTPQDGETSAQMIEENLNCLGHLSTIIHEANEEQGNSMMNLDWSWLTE
# [7] = target: T2, Inhibitor of nuclear factor kappa-B kinase subunit alpha (Homo sapiens); details: at 1 µM
# [8] = target: T3, Inhibitor of nuclear factor kappa-B kinase subunit beta (Homo sapiens) (UniProt O14920); details: at 0.1 µM
# T3 sequence (whole entry): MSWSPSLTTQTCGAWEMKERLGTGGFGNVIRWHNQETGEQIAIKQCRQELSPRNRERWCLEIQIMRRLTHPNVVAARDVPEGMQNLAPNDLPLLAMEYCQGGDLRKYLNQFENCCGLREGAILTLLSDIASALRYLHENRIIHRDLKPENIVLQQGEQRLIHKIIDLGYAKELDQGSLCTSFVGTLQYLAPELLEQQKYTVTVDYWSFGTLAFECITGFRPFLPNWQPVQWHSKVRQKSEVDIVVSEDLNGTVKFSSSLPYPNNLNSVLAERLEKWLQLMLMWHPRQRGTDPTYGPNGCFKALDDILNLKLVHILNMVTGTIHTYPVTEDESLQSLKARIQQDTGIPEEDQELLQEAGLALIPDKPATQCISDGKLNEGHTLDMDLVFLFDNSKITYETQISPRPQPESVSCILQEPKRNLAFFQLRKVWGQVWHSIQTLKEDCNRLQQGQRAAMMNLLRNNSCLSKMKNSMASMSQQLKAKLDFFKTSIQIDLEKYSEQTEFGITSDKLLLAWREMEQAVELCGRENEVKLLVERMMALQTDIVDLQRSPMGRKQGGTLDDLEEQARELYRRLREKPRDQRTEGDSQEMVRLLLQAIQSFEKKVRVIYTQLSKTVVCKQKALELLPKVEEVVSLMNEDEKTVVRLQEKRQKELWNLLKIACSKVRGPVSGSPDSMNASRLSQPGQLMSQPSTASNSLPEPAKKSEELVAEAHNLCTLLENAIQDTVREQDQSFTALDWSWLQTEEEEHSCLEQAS
# [9] = target: T3, Inhibitor of nuclear factor kappa-B kinase subunit beta (Homo sapiens); details: at 1 µM
# [10] = target: T4, Inhibitor of nuclear factor kappa-B kinase subunit epsilon (Homo sapiens) (UniProt Q14164); details: at 0.1 µM
# T4 sequence (whole entry): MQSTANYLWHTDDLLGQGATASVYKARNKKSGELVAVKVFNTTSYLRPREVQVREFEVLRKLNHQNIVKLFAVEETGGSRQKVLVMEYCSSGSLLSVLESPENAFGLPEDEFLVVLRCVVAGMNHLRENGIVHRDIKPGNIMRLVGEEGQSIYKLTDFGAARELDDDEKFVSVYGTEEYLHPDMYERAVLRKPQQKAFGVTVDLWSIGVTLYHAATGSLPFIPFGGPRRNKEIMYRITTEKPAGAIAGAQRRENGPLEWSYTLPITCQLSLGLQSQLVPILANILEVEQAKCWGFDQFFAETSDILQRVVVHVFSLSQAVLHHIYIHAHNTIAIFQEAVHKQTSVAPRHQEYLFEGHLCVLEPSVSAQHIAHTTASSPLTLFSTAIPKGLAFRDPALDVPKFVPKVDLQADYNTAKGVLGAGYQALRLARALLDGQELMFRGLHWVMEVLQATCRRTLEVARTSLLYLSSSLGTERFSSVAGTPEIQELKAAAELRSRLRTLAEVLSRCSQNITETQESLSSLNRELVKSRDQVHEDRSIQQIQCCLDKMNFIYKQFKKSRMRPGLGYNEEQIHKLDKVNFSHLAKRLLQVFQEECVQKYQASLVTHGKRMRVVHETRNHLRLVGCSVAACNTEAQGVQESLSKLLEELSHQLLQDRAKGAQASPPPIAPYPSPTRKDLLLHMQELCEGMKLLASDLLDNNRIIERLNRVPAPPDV
# [11] = target: T4, Inhibitor of nuclear factor kappa-B kinase subunit epsilon (Homo sapiens); details: at 1 µM
# [12] = target: T5, Serine/threonine-protein kinase Nek1 (Homo sapiens) (UniProt Q96PY6); details: at 0.1 µM
# T5 sequence (whole entry): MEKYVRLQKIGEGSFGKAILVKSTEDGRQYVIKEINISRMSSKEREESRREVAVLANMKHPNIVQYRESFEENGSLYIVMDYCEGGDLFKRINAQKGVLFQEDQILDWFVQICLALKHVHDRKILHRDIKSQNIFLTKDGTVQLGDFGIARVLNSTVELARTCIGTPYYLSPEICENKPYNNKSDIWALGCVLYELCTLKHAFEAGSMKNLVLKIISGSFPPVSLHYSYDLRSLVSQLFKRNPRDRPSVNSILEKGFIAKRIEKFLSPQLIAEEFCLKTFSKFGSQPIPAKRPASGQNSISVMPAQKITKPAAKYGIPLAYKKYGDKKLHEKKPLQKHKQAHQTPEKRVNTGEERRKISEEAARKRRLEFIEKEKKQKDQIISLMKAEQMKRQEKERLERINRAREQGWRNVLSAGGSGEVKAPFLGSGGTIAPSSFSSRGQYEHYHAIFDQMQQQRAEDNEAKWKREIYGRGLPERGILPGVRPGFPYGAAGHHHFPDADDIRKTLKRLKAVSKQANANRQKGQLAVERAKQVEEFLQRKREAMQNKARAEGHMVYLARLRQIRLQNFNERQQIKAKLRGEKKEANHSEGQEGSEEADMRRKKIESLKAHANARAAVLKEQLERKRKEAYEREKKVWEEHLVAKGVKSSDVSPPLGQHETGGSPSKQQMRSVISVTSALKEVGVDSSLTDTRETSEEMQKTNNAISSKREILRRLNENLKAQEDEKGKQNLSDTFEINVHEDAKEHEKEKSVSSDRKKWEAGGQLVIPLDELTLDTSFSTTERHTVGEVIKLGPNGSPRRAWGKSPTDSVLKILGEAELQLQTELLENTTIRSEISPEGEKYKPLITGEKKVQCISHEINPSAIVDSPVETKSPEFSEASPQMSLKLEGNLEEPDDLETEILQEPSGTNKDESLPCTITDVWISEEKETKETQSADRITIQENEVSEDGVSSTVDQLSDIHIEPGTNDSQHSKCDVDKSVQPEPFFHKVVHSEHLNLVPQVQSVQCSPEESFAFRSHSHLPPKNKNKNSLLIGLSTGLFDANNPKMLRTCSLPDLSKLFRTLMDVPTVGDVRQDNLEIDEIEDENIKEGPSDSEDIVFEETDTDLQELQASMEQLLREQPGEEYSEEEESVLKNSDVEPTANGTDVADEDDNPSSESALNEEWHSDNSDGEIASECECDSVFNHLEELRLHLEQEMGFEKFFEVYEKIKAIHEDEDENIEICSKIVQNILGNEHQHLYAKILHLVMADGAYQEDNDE
# [13] = target: T5, Serine/threonine-protein kinase Nek1 (Homo sapiens); details: at 1 µM
# [14] = target: T6, Serine/threonine-protein kinase Nek2 (Homo sapiens) (UniProt P51955); details: at 0.1 µM
# T6 sequence (whole entry): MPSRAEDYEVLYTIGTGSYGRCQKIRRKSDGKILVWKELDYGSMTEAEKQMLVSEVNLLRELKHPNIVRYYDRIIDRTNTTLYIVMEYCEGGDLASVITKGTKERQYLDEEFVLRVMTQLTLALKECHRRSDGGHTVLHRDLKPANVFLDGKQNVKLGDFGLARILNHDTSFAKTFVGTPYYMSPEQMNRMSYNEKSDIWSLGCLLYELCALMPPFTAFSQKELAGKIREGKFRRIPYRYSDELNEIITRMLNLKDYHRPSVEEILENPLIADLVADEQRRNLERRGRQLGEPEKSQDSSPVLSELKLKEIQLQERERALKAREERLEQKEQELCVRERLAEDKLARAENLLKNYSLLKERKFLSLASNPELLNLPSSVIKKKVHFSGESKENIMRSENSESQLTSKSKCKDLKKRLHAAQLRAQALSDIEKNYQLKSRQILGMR
# [15] = target: T6, Serine/threonine-protein kinase Nek2 (Homo sapiens); details: at 1 µM
# [16] = target: Serine/threonine-protein kinase Nek6 (Homo sapiens) (UniProt Q9HC98); details: at 0.1 µM
# [17] = target: Serine/threonine-protein kinase Nek6 (Homo sapiens) (UniProt Q9HC98); details: at 1 µM
# [18] = target: Serine/threonine-protein kinase Nek7 (Homo sapiens) (UniProt Q8TDX7); details: at 0.1 µM
# [19] = target: Serine/threonine-protein kinase Nek7 (Homo sapiens) (UniProt Q8TDX7); details: at 1 µM
# [20] = target: T7, Serine/threonine-protein kinase Nek9 (Homo sapiens) (UniProt Q8TD19); details: at 0.1 µM;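 also: reported value is the mean percent inhibition of NEK9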
# T7 sequence (whole entry): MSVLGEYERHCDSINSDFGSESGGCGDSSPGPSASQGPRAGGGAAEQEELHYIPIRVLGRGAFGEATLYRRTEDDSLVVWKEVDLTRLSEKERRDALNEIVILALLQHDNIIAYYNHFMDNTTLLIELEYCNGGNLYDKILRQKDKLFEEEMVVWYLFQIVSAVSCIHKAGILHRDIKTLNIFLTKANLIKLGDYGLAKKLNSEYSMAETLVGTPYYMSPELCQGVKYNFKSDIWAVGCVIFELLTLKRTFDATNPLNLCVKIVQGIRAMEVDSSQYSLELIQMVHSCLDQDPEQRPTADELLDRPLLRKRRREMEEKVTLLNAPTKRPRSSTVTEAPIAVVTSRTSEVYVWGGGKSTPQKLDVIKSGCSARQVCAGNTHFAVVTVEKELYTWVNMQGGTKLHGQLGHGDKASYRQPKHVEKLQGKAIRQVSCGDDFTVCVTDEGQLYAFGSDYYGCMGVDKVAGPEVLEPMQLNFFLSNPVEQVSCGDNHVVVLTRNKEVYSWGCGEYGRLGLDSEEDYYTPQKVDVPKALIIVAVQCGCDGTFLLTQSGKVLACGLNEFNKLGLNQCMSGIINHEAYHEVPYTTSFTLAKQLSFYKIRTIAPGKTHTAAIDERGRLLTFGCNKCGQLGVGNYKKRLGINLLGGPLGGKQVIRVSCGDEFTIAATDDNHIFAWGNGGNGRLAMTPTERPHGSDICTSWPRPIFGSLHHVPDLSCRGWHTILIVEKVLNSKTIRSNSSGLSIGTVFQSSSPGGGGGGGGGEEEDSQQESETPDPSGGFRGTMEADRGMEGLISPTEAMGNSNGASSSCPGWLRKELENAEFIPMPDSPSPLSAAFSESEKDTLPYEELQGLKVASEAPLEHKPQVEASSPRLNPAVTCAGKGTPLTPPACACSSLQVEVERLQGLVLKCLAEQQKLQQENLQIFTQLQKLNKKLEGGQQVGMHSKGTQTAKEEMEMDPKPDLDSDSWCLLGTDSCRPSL
# Serine/threonine-protein kinase Nek7 (Homo sapiens), sequence (Q8TDX7 whole entry, looked up): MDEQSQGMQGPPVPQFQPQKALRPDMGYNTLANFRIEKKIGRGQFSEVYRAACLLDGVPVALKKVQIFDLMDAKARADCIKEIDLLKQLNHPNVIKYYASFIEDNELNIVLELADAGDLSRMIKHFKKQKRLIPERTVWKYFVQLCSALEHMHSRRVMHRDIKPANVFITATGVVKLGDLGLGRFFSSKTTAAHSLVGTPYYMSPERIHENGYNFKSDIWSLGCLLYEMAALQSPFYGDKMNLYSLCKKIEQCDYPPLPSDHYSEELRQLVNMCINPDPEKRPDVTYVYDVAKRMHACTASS
# Casein kinase II subunit alpha (Homo sapiens), sequence (P68400 whole entry, looked up): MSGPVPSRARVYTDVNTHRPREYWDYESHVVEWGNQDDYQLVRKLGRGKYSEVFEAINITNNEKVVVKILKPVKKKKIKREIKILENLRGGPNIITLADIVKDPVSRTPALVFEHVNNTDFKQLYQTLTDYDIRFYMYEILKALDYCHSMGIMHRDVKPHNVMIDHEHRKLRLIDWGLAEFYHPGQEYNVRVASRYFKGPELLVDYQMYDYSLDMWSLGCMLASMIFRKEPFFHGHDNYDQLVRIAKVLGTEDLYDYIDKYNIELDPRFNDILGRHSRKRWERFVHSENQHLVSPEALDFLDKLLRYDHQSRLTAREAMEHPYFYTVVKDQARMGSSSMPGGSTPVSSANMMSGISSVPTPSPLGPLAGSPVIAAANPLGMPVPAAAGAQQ
# Serine/threonine-protein kinase Nek6 (Homo sapiens), sequence (Q9HC98 whole entry): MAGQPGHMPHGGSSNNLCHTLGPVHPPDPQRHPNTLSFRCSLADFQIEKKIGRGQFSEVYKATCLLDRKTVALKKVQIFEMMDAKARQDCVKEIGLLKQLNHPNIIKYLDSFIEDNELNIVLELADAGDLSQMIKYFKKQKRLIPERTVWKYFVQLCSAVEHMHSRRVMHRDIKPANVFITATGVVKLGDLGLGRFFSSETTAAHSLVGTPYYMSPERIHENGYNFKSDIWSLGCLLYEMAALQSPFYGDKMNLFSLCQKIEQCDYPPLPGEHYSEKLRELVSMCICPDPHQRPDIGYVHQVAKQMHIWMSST
# Sphingosine kinase 1 (Homo sapiens), sequence (Q9NYA1 whole entry): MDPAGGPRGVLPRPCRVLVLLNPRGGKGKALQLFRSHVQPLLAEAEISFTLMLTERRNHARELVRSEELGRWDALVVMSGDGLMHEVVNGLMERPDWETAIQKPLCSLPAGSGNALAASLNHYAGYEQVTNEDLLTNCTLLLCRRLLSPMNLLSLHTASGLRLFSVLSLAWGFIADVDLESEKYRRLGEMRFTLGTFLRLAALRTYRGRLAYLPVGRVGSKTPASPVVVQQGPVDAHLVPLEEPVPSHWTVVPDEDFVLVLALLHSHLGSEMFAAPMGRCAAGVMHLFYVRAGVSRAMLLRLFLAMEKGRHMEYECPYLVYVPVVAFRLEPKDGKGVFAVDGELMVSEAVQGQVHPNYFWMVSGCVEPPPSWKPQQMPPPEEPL
compound,measurement,setting,value
COc1cccc(-n2ncc3c(N/N=C/c4cccc(F)c4)ncnc32)c1,inhibition,[1],-2.05%
same,inhibition,[2],3.58%
same,inhibition,[3],-0.22%
same,inhibition,[4],1.77%
same,inhibition,[5],11.4%
same,inhibition,[6],-0.08%
same,inhibition,[7],6.98%
same,inhibition,[8],2.27%
same,inhibition,[9],0.31%
same,inhibition,[10],3.6%
same,inhibition,[11],5.09%
same,inhibition,[12],2.19%
same,inhibition,[13],1.87%
same,inhibition,[14],3.27%
same,inhibition,[15],2.63%
same,inhibition,[16],2.56%
same,inhibition,[17],1.3%
same,inhibition,[18],4.53%
same,inhibition,[19],2.91%
same,inhibition,[20],3.6%

# Source: ChEMBL document CHEMBL1961873, “Compounds: GSK PKIS; Assays: Nanosyn kinase panel” (2012)
